In PubChem BioAssay (NCI):
The panel holds about 83,000 compounds, 20% with a hit somewhere; the sample as a whole holds those more often.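 Plates (96-well) were seeded with cells, treated with compound at one concentration, and incubated for 48 hours before percent growth was determined.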 Unmarked numbers belong to inactive results. The source made the active and inactive calls.

What follows are molecules tested on EKVX NSCLC (assay: NCI-60 one-dose screen, 48 h (100 = growth as untreated, 0 = no growth, -100 = all killed)). Conditions: 10 µM unless noted.
Experimental: Growth inhibition of the EKVX human Non-Small Cell Lung tumor cell line is measured as a screen for anti-cancer activity. Cells are grown in 96 well plates and exposed to the test compound for 48 hours. Compounds are tested at a single concentration, which is 10^-5 M for most compounds. The reported endpoint is percent growth (GI% or GIPRCNT), where numbers from 0 - 100% represent growth inhibition, and numbers from -100% - 0 represent cell death. For example, a value of 40 represents 60% growth inhibition. A value of 0 means no net growth occurred over the course of the experiment. A value of -40 indicates 40% of cells at the beginning of the experiment died by the end of the experiment. A value of -100 means all cells are dead at the end of the experiment.
NCI-60 Human Tumor Cell Lines Screen was performed using the standard one-dose NCI protocol, which is described in more detail at https://dtp.cancer.gov/discovery_development/nci-60/default.htm.
Compounds with GIPRCNT values below 10 were considered active. Activity score was based on GIPRCNT using the following formula: […]
Score is 0 for GIPRCNT values of 100 or above, 50 for GIPRCNT values of 0, and 100 for GIPRCNT values of -100.

| SMILES | growth |
| --- | --- |
| O=c1cc(N2CCOCC2)oc2c(-c3ccc4c(c3)OCCO4)csc12 | 9.76% (active) |
| COc1c(B(O)O)cccc1-c1nc2ccc3[nH]ncc3c2c2c1CCCC2 | 23.6% |
| CC(=O)c1cccc(Nc2ncnc3ccc(NC(=O)c4ccco4)cc23)c1 | 84.8% |
| C=C(C)C1CCC2(C(=O)O)CCC3(C)C(CCC4C5(C)CCC(O)C(C)(C)C5CCC43C)C12 (stereo not given) | 48.1% |
| C=C1NC(=O)C(C(C)CC)NC(=O)C2CSCC(NC(=O)CCC(=O)O)C(=O)NC(Cc3ccccc3)C(=O)NC(C)C(=O)NC(CC(C)CC)C(=O)NC(C(=O)NC(Cc3ccccc3)C(=O)N3CCCC3C(=O)N2)C(C)OC(=O)C(CO)NC(=O)C(C(O)COC)N(C)C(=O)C(C(C)C)NC(=O)C(CC(C)CC)NC1=O (stereo not given) | 30.4% [6 µM] |
| OC(c1cc2c(Cl)cc(Cl)cc2c2cc(C(F)(F)F)ccc12)C1CCCCN1 (stereo not given) | -51.8% (active) |
| CCN(CC)Cc1cc(Nc2ccnc3cc(Cl)ccc23)cc(-c2ccc(Cl)cc2)c1O | 2.25% (active) |
| COc1ccc2[nH]c(C(=O)OCc3ccc4cccc(O)c4n3)cc2c1 | -78% (active) |
| C=CCn1c(SCC(=O)Nc2ccc(C(=O)/C=C/c3ccccc3)cc2)nnc1-c1ccc(OC)c(OC)c1 | 80.7% |
| Cc1ccc2oc(=O)cc(-c3nc4ccc([N+](=O)[O-])cc4[nH]3)c2c1 | 62.6% |
| CC1=NN(c2cccc(S(N)(=O)=O)c2)C(=O)C1 | 91.2% |
| COC(=O)c1cc2oc(/C=N/NC(=O)c3cc4oc(-c5cccc(C(F)(F)F)c5)cc4[nH]3)cc2n1Cc1ccccc1 | 117% |
| COc1ccc(/C(=C\c2cc(OC)c(OC)c(OC)c2)C(=O)Nc2nc3ccc(Cl)cc3s2)cc1 | 80.5% |
| O=C1C=CC(=O)N1CO | 138% |
| CCOC(C)(c1ccc(Cl)cc1)C1CCNCC1 (stereo not given) | 72.9% |
| CNC(=O)c1cc(Oc2ccc(NC(=O)c3[nH]c(SC)nc3-c3ccc(F)cc3)cc2)ccn1 | 63.7% |
| COc1c(-c2cc(-c3ccc(C)o3)[nH]c(=O)n2)c(O)cc2occc12 | 69.8% |
| CC1CN(CCCOC(=O)Nc2ccc(Cl)cc2)CCN1C(C)(C)C (stereo not given) | 96.9% |
| CCCCCNCCCCCNc1cc(OC)cc2cccnc12 | 101% |
| COc1ccc(-c2nn(-c3cccc(Cl)c3)cc2/C=C2\C(=N)N(c3ccccc3)N=C2N)cc1 | 48.8% |

| SMILES | growth |
| --- | --- |
| O=C(Nc1ccccc1)C(CCCCN1C(=O)c2ccccc2C1=O)N1C(=O)c2ccccc2C1=O (stereo not given) | 105% |
| CCc1ccc(Nc2ncnc3c2cnn3-c2cccc(Br)c2)cc1 | 102% |
| Nc1ccc(C(OC(=O)c2cc3ccccc3c(Cc3c(O)c(C(=O)OC(c4ccc(N)cc4)(c4ccc(N)cc4)c4ccc(N)cc4)cc4ccccc34)c2O)(c2ccc(N)cc2)c2ccc(N)cc2)cc1 | -5.75% (active) |
| COc1ccc(C2C3=C(COC3=O)N(CCO)c3cc(OC)c(OC)cc32)cc1 (stereo not given) | 86.2% |
| COc1ccc(NC(=O)/C=C/c2ccc(Cl)c(Cl)c2)cn1 | 83.7% |
| COc1cc(OC)cc(-c2n/c(=C\c3c(O)[nH]c4ccc(Cl)cc34)cc3c2=Nc2ccccc2-3)c1 | 91.9% |
| Cc1[nH]n(C(=O)c2ccncc2)c(=O)c1N=Nc1ccc(O)c(C(=O)O)c1 | 127% |
| COc1ccc(Nc2ncccc2C(=O)NCc2cn(Cc3cc(OC)cc(OC)c3)nn2)cc1 | 92.5% |
| N#Cc1c(NN)n(C2OC(CO)C(O)C2O)c2ncnc(N)c12 (stereo not given) | -0.0983% (active) |
| Cc1ccc(/C=C/C(=N/N=C(N)N)c2ccccc2)cc1 | 35.4% |
| Cc1cc(C#Cc2ccccc2)ccc1-n1c(/C=C/c2ccc(F)cc2)nc2ccccc2c1=O | 46.5% |
| Cc1nn(-c2ccc(Cl)cc2)c(=O)n1CCN1CCOCC1 | 75.5% |
| c1ccc(C(CC2=NCCCN2)c2ccccc2)cc1 | 97.2% |
| CCCCCCCCCCCCCCCCOc1ccc(S(=O)(=O)N(C)C)cc1[N+](=O)[O-] | 98.8% |
| CCSc1ccc([C@@H]2[C@@H](N)C(=O)N2c2cc(OC)c(OC)c(OC)c2)cc1 | 41% |
| Fc1cnccc1-c1nc2ccc3[nH]ncc3c2c2c1CCCC2 | 35.6% |
| COc1ccc2[nH]c(O)c(/C=c3/ccc4c(c3)N=C(c3ccc(F)cc3)N=4)c2c1 | 80.4% |
| O=C(Nc1ccc2ncnc(Nc3ccc(F)c(Cl)c3)c2c1)c1cccs1 | 44.5% |
| N=c1n(Cc2ccccc2)c(N)cc(=O)n1Cc1ccccc1 | 0.834% (active) |
| CN1CCN(c2ccc(N3Cc4ccccc4OC4=C3C(=O)c3c(O)ccc(O)c3C4=O)cn2)CC1 | -1.22% (active) |
